# Source: the supplement of paper PMC8728848
# About 410 targets per protein were measured; listed, in parts, are those with the strongest signals and a random draw of the rest.
# B1: SSR1 (Sclerotium rolfsii), A0A0M3KL30 (protein)
# chain: TYKITVRVYQTNPDAFFHPVEKTVWKYANGGTWTITDDQHVLTMGGSGTSGTLRFHADNGESFTATFGVHNYKRWCDIVTNLAADETGMVINQQYYSQKNREEARERQLSNYQVKNAKGRNFQIVYTEAEGNDLHANLIIG
# Key:
# Test in all cases: glycan array binding signal (z-score within array); higher = stronger binding
# Details in all cases: glycan notation: IUPAC condensed, linker removed
# [1] = molecular target: GlcNAc(b1-2)Man(a1-3)[GlcNAc(b1-2)Man(a1-6)]Man(b1-4)GlcNAc(b1-4)GlcNAc
# Procedure, shortened: (§1)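 From the Consortium for Functional Glycomics database, 3228 arrays were curated, keeping only those whose protein sequence was available. Binding is given as a within-array Z-score averaged across arrays sharing a protein sequence and across linkers. Negative Z-scores can be read as non-binding.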
# [2] = molecular target: GlcNAc(b1-2)[GlcNAc(b1-4)]Man(a1-3)[GlcNAc(b1-2)Man(a1-6)]Man(b1-4)GlcNAc(b1-4)GlcNAc
# Procedure, shortened: as §1
# [3] = molecular target: GlcNAc(b1-2)[GlcNAc(b1-6)]Man(a1-6)[GlcNAc(b1-2)Man(a1-3)]Man(b1-4)GlcNAc(b1-4)GlcNAc
# Procedure, shortened: as §1
# [4] = molecular target: GlcNAc(b1-2)[GlcNAc(b1-6)]Man(a1-6)[GlcNAc(b1-2)Man(a1-3)]Man(b1-4)GlcNAc(b1-4)[Fuc(a1-6)]GlcNAc
# Procedure, shortened: as §1
# [5] = molecular target: GlcNAc(b1-3)Gal(b1-4)GlcNAc(b1-2)[GlcNAc(b1-3)Gal(b1-4)GlcNAc(b1-6)]Man(a1-6)[GlcNAc(b1-3)Gal(b1-4)GlcNAc(b1-2)Man(a1-3)]Man(b1-4)GlcNAc(b1-4)GlcNAc
# Procedure, shortened: as §1
# [6] = molecular target: GlcNAc(b1-3)Gal(b1-4)GlcNAc(b1-6)[GlcNAc(b1-3)]Gal(b1-4)GlcNAc
# Procedure, shortened: as §1
# GlcNAc(b1-3)GalNAc = molecular target: GlcNAc(b1-3)GalNAc
# Procedure, shortened: as §1
# GlcNAc(b1-6)GalNAc = molecular target: GlcNAc(b1-6)GalNAc
# Procedure, shortened: as §1
# [7] = molecular target: Man(a1-2)Man(a1-3)[Man(a1-2)Man(a1-6)]Man(a1-6)[Man(a1-2)Man(a1-2)Man(a1-3)]Man(b1-4)GlcNAc(b1-4)GlcNAc
# Procedure, shortened: as §1
# [8] = molecular target: Man(a1-2)Man(a1-6)[Man(a1-3)]Man(a1-6)[Man(a1-2)Man(a1-2)Man(a1-3)]Man
# Procedure, shortened: as §1
# [9] = molecular target: Neu5Ac(a2-3)Gal(b1-3)GalNAc(b1-4)Gal(b1-4)Glc
# Procedure, shortened: as §1
# [10] = molecular target: Neu5Ac(a2-3)Gal(b1-3)GlcNAc(b1-3)Gal(b1-4)GlcNAc
# Procedure, shortened: as §1
# [11] = molecular target: Neu5Ac(a2-3)Gal(b1-3)[Fuc(a1-4)]GlcNAc
# Procedure, shortened: as §1
# [12] = molecular target: Neu5Ac(a2-3)Gal(b1-4)GlcNAc(b1-2)Man
# Procedure, shortened: as §1
# [13] = molecular target: Neu5Ac(a2-3)Gal(b1-4)GlcNAc(b1-3)Gal(b1-4)GlcNAc(b1-3)GalNAc
# Procedure, shortened: as §1
# [14] = molecular target: Neu5Ac(a2-3)Gal(b1-4)GlcNAc(b1-3)Gal(b1-4)GlcNAc(b1-6)[Gal(b1-3)]GalNAc
# Procedure, shortened: as §1
# [15] = molecular target: Neu5Ac(a2-3)Gal(b1-4)GlcNAc(b1-6)GalNAc
# Procedure, shortened: as §1
# [16] = molecular target: Neu5Ac(a2-3)Gal(b1-4)[Fuc(a1-3)]GlcNAc(b1-2)Man
# Procedure, shortened: as §1
# [17] = molecular target: Neu5Ac(a2-3)Gal(b1-4)[Fuc(a1-3)]GlcNAc(b1-3)Gal
# Procedure, shortened: as §1
# [18] = molecular target: Neu5Ac(a2-3)Gal(b1-4)[Fuc(a1-3)]GlcNAc(b1-3)Gal(b1-4)GlcNAc
# Procedure, shortened: as §1
# [19] = molecular target: Neu5Ac(a2-3)Gal6S(b1-4)[Fuc(a1-3)]GlcNAc
# Procedure, shortened: as §1
# [20] = molecular target: Neu5Ac(a2-6)Gal(b1-4)GlcNAc(b1-2)Man(a1-3)Man(b1-4)GlcNAc(b1-4)GlcNAc
# Procedure, shortened: as §1
# [21] = molecular target: Neu5Ac(a2-6)Gal(b1-4)GlcNAc(b1-2)Man(a1-3)[Neu5Ac(a2-3)Gal(b1-4)GlcNAc(b1-2)Man(a1-6)]Man(b1-4)GlcNAc(b1-4)GlcNAc
# Procedure, shortened: as §1
# [22] = molecular target: Neu5Ac(a2-6)Gal(b1-4)GlcNAc(b1-3)[Neu5Ac(a2-6)Gal(b1-4)GlcNAc(b1-6)]GalNAc
# Procedure, shortened: as §1
# [23] = molecular target: Neu5Ac9Ac(a2-3)Gal(b1-4)GlcNAc
# Procedure, shortened: as §1
# [24] = molecular target: Neu5Gc(a2-3)Gal(b1-3)GlcNAc
# Procedure, shortened: as §1
# Neu5Gc(a2-3)Gal(b1-4)Glc = molecular target: Neu5Gc(a2-3)Gal(b1-4)Glc
# Procedure, shortened: as §1
binder,measurement,setting,value
B1,glycan array binding signal (z-score),[1],5.28
same,glycan array binding signal (z-score),[2],3.04
same,glycan array binding signal (z-score),[3],3.93
same,glycan array binding signal (z-score),[4],3.66
same,glycan array binding signal (z-score),[5],1.32
same,glycan array binding signal (z-score),[6],0.953
same,glycan array binding signal (z-score),GlcNAc(b1-3)GalNAc,0.954
same,glycan array binding signal (z-score),GlcNAc(b1-6)GalNAc,1.03
same,glycan array binding signal (z-score),[7],-0.548
same,glycan array binding signal (z-score),[8],-0.348
same,glycan array binding signal (z-score),[9],-0.271
same,glycan array binding signal (z-score),[10],-0.343
same,glycan array binding signal (z-score),[11],-0.341
same,glycan array binding signal (z-score),[12],-0.313
same,glycan array binding signal (z-score),[13],0.407
same,glycan array binding signal (z-score),[14],1.06
same,glycan array binding signal (z-score),[15],-0.334
same,glycan array binding signal (z-score),[16],-0.374
same,glycan array binding signal (z-score),[17],-0.342
same,glycan array binding signal (z-score),[18],-0.324
same,glycan array binding signal (z-score),[19],-0.349
same,glycan array binding signal (z-score),[20],-0.341
same,glycan array binding signal (z-score),[21],-0.339
same,glycan array binding signal (z-score),[22],-0.297
same,glycan array binding signal (z-score),[23],-0.27
same,glycan array binding signal (z-score),[24],-0.329
same,glycan array binding signal (z-score),Neu5Gc(a2-3)Gal(b1-4)Glc,-0.278
